HCV inhibitor: inhibitors of hepatitis C virus infection; 3.4% of 340,000 active; Potency, µM (series often up to 41.8 µM), most hits filed as inhibitors; Huh7.5.1 HCVcc-Cre infection, luciferase reporter, 44 h
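Whole-lifecycle infectious HCVcc-Cre system; cells 1,000/well, compound then virus (~0.5 moi) added 4 h after plating, 44 h culture. Luciferase read 15 sec following 15 min substrate incubation, room temp.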
Pf growth 48h: P. falciparum growth inhibition at 48 hours (one generation). P. falciparum luciferase growth in erythrocytes, 48 h. Potency, µM (series often up to 28.7 µM), most hits filed as inhibitors. 5.9% of 310,000 active. AID 504832
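Luciferase-expressing parasites in RBCs, 2% Hct / 0.1% parasitemia final; RPMI 1640 + 0.5% Albumax; 37 C, 5% CO2, one generation; luminescence read-out, lower signal = inhibition.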
HCMV inh: inhibitors of human cytomegalovirus; HFF cells, HCMV-luciferase reporter, 72 h; active compounds read low; 4.5% of 410,000 active; activity change, negative = inhibition, % at 57.5 µM; in the data active means activity change below about -60%; inconclusive means no clear call, values can overlap the other calls; inactive means above about -39%
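Steps: HFFs plated, 16 h 37C; compounds added; HCMV-luciferase added to MOI 1 PFU/cell; 72 h 37C; OneGlo reagent, 5 min room temperature; luminescence read, normalized to controls.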
Pf growth 96h: P. falciparum growth inhibition at 96 hours; P. falciparum luciferase reporter growth, 96 h; Potency, µM (titrated, usually from 28.7 µM), most hits filed as inhibitors; 6.9% of 320,000 active
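Two-generation exposure (96 h) targets delayed-death phenotype. Reporter parasites carrying integrated firefly luciferase, in red cells at 2% hematocrit and 0.05% parasitemia final, kept at 37 C, 5% CO2; luminescence loss indicates inhibition.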
Of the large screens only hits and unclear results are named; the others gave an inactive call; ! = not confirmed by another sample. Sampled rows, rich in hits. Any-hit rate of the full collection: about 13%. Unless noted, the call rests on the fitted dose curve; in most records, active means well fitted inhibition curve with a large enough effect; inconclusive means small, poorly fitted or top-dose-only effect, or another doubt; inactive means no such curve, though single readings can be large or run the other way.

CCCCCCCN(C(=O)CCl)c1ccccc1C	HCV inhibitor inconclusive, Pf growth 48h inconclusive, HCMV inh -83, Pf growth 96h inconclusive
CC(C)(C)C(=O)Nc1ccc(S(=O)(=O)N2CCC(c3nc4ccccc4[nH]3)CC2)cc1	Pf growth 48h 13µM, Pf growth 96h 8.3µM
CCOc1ccc(NC(=O)c2cnc(N3CCCC3)nc2C)cc1	none (no result: HCV inhibitor, Pf growth 48h, Pf growth 96h)
Cc1ccc(NC(=O)c2ccc(NCCN)c([N+](=O)[O-])c2)cc1Cl	HCV inhibitor 14µM, Pf growth 48h 4.1µM, HCMV inh -82
COc1ccccc1N1CCN(C(=O)c2cc3c(=O)n(C)c4ccccc4c3n2C)CC1	Pf growth 96h 7.4µM (no result: Pf growth 48h)
COC(=O)c1ccc(NC(=O)CN2C(=O)c3ccccc3S2(=O)=O)cc1	none
CC(=O)N1CCN(C(=O)Cn2c(=O)oc3ccccc32)CC1	none
CC(=O)c1cccc(S(=O)(=O)N2CCC(c3nc4ccccc4[nH]3)CC2)c1	HCV inhibitor inconclusive
O=C(Cn1cnc2nc3c(cc2c1=O)CCCC3)N1CCN(c2ccccc2)CC1	none (no result: HCV inhibitor, Pf growth 48h, Pf growth 96h)
O=C(NCc1ccccc1F)[C@H]1[C@H](CO)[C@H]2Cn3c(cccc3=O)[C@H]2N1CC1CC1	none (no result: HCV inhibitor, Pf growth 48h, Pf growth 96h)
CS(=O)(=O)c1ccc(S(=O)CC(=O)OCc2ccccc2)c([N+](=O)[O-])c1 (centres undefined)	HCV inhibitor inconclusive, HCMV inh -101, Pf growth 96h inconclusive
Cc1cc(-c2nn(-c3ccccc3F)cc2CNCCc2cnccn2)c(C)s1	Pf growth 48h inconclusive
O=C1/C(=C\c2ccccc2)CN(C(=O)CCN2CCCCC2)C/C1=C/c1ccccc1	HCV inhibitor inconclusive, HCMV inh -100 (no result: Pf growth 48h, Pf growth 96h)
O=C(NCC[C@@H]1CC[C@@H](NC(=O)c2cnccn2)[C@@H](CO)O1)c1ccc2c(c1)OCO2	none (no result: HCV inhibitor, Pf growth 48h, Pf growth 96h)
O=C(Nc1ccc(Cl)cc1)Nc1nnc(CSc2ccc(Cl)cc2)s1	HCV inhibitor inconclusive, HCMV inh -85, Pf growth 96h inconclusive
N#Cc1ccccc1NC(=O)CSc1ccc([N+](=O)[O-])cn1	HCMV inh -66
CC1(C)S[C@H]2C(NC(=O)[C@@H](N)c3ccc(O)cc3)C(=O)N2[C@@H]1C(=O)O (some centres undefined)	none (no result: HCV inhibitor, HCMV inh)
C[C@H]1CN([C@@H](C)CO)C(=O)CCCn2cc(nn2)CO[C@@H]1CN(C)S(=O)(=O)c1ccccc1F	none (no result: HCV inhibitor, Pf growth 48h, Pf growth 96h)
COc1ccc(C(=O)NCc2ccc3c(c2)CCN3C(=O)c2ccc(Cl)cc2)c(OC)c1	none (no result: HCV inhibitor, Pf growth 48h, Pf growth 96h)
NC(=O)CC(NC(=O)Cc1ccc(Br)cc1)c1ccc(NC2CCN(Cc3ccccc3)CC2)c([N+](=O)[O-])c1 (centres undefined)	Pf growth 48h inconclusive, HCMV inh -93, Pf growth 96h inconclusive
COc1ccc(NC(=O)CCN2C(=O)c3ccccc3C2=O)c(OC)c1	none
COc1ccc(OC)c(C2C3CN(C(C)C)CC=C3C(C#N)=C(N)C2(C#N)C#N)c1 (centres undefined)	Pf growth 48h inconclusive, Pf growth 96h inconclusive
CCn1cc(C2=NOC(C(=O)Nc3cccc(C(C)=O)c3)C2)c(C)n1 (centres undefined)	HCV inhibitor 6.31µM, HCMV inh -64.5, Pf growth 96h inconclusive
Cc1cccc2c1N(CCOc1ccc(C(C)(C)C)cc1)C(=O)C2=O	HCV inhibitor inconclusive, Pf growth 48h 10µM
O=C(Nc1ccnn1C1CCN(Cc2ccc3nonc3c2)CC1)c1cccc(F)c1	HCV inhibitor inconclusive, Pf growth 48h inconclusive, Pf growth 96h inconclusive
Cc1cccc(Cn2c(N(C)Cc3ccccc3)nc3c2c(=O)[nH]c(=O)n3C)c1	Pf growth 48h 12µM, Pf growth 96h 13µM
CCn1c2ccccc2c2cc(NC(=O)C(=O)N3CCOCC3)ccc21	HCV inhibitor 11µM, Pf growth 96h inconclusive
COC(=O)N1CCCc2cc(S(=O)(=O)N3CCN(c4ccccc4)CC3)ccc21	none (no result: HCV inhibitor, Pf growth 48h, Pf growth 96h)
O=C(CSc1nccn1-c1ccc(F)cc1)Nc1ccc(OC(F)(F)F)cc1	HCMV inh -68 (no result: HCV inhibitor, Pf growth 48h, Pf growth 96h)
CSCCCN1CCC(n2nccc2NC(=O)CCCc2ccccc2)CC1	HCV inhibitor inconclusive, Pf growth 48h inconclusive, Pf growth 96h inconclusive
O=C(CCl)N(Cc1cc(=O)[nH]c2ccccc12)c1ccccc1	HCV inhibitor inconclusive, Pf growth 48h 10µM, HCMV inh -100, Pf growth 96h 10µM
CC(=O)Nc1ccc(S(=O)(=O)N2CCC(N3CCN(Cc4ccc(C)cc4)C(=O)C3=O)CC2)cc1	none (no result: HCV inhibitor, Pf growth 48h, Pf growth 96h)
CCOc1ccc(Oc2c(/C=N/NC(=O)C3CC3)c(C)nn2-c2ccccc2)cc1	HCV inhibitor inconclusive, Pf growth 48h 3.29µM, Pf growth 96h inconclusive
CC(C)(C)C1CCc2c(sc(NC(=O)c3noc4c3CCCC4)c2C#N)C1 (centres undefined)	none (no result: HCV inhibitor, Pf growth 48h, Pf growth 96h)
O=C(c1cc2sccc2n1Cc1ccc(F)cc1)N1CCN(c2nc3ccccc3s2)CC1	HCV inhibitor 3.2µM, Pf growth 48h inconclusive, HCMV inh inconclusive
O=C(Nc1nc(-c2ccc(Br)cc2)cs1)c1cccnc1	HCMV inh -64
COC(=O)c1c(SCC(=O)Nc2ccccc2OC)[nH]c2ccccc2c1=O	none (no result: HCV inhibitor, Pf growth 48h, Pf growth 96h)
CCc1cc[n+](/C(C(=S)Nc2cccc(C)c2)=C(/[O-])c2ccc(C)c([N+](=O)[O-])c2)cc1	Pf growth 48h inconclusive, Pf growth 96h 0.15µM
CCOC(=O)C1CCCN(S(=O)(=O)c2ccc3c(c2)CCN3C(=O)CC)C1 (centres undefined)	none (no result: HCV inhibitor, Pf growth 48h, Pf growth 96h)
O=C(NNC(=O)c1ccc(NC(=O)c2ccccc2)cc1)c1ccc(F)cc1	none
CC1CN=C(c2cc(Cl)c(N)c(Cl)c2)c2c3ccccc3nn21 (centres undefined)	none (no result: HCV inhibitor, Pf growth 48h, Pf growth 96h)
O=[N+]([O-])c1cccc(NC(=S)Nc2nc(-c3ccccc3Cl)cs2)c1	HCV inhibitor 8.9µM, Pf growth 48h inconclusive (no result: HCMV inh)
CC(=O)C1=C(C)NC(SCC(=O)c2ccc(F)cc2)=C(C#N)C1CC(C)C (centres undefined)	HCV inhibitor inconclusive, Pf growth 48h inconclusive, Pf growth 96h 8.3µM
COc1ccc(N(C(C)C(=O)NN=C2CCCC2)S(C)(=O)=O)cc1 (centres undefined)	Pf growth 96h 1.9µM
Cc1ccc(C2=NN(CC(=O)NCCCN(CC(C)C)CC(C)C)C(=O)CC2)cc1	none (no result: HCV inhibitor, Pf growth 48h, Pf growth 96h)
COc1cccc(C(=O)Nc2cc(-c3ccccc3)nn2-c2ccccc2)c1	none (no result: HCV inhibitor, Pf growth 48h, Pf growth 96h)
CCn1c(CNC(=O)c2cc(OC)c(OC)c(OC)c2)cc2ccccc21	HCV inhibitor inconclusive, Pf growth 48h 9.28µM, HCMV inh -61.0, Pf growth 96h inconclusive
Cc1ccc(Cl)cc1N1CCN(C(=O)CCS(=O)(=O)c2ccc3c(c2)oc(=O)n3C)CC1	none (no result: HCV inhibitor, Pf growth 48h, Pf growth 96h)
O=C(NCCCN1CCOCC1)c1ccccc1N1C(=O)[C@@H]2Cc3c([nH]c4ccccc34)C(c3cccc(Cl)c3)N2C1=O (some centres undefined)	Pf growth 48h inconclusive, Pf growth 96h 9.3µM
OCCC1CN(Cc2ccccc2-c2ccco2)CCN1C1CCCC1 (centres undefined)	Pf growth 48h 9.28µM, Pf growth 96h inconclusive
Cc1ccccc1OCCn1c(=S)[nH]c2c(N)ncnc21	HCMV inh -80 (no result: Pf growth 48h)
O=C(COC(=O)c1ccc(S(=O)(=O)NCc2ccco2)cc1)Nc1ccccc1OC(F)F	HCV inhibitor 11µM!
